From PubChem BioAssay (EPA / NIEHS)
Active and inactive are the calls of the source. How the source made its calls: active means hit-call score of the fitted dose curve at least 0.9, where 1 is the maximum; inactive means score below 0.9.

Test system: not listed separately
Assay: ATG_GLI_CIS: Attagene CIS-FACTORIAL HepG2 Assay for human Zinc Finger Protein GLI1 (AID 2282945)
Conditions: HepG2, Attagene cis-factorial reporter mRNA, GLI element; actives raise or lower the signal
Method in brief: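 Bidirectional curve fits relative to DMSO, using reporter mRNA levels from RT-PCR plus capillary electrophoresis. Cells were HepG2 transiently carrying cis-regulated reporter constructs, harvested 24 h after dosing.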

SMILES | outcome | AC50
Cc1c(C(=O)O)c(O)cc2c1C(=O)c1c(O)c([C@@H]3O[C@H](CO)[C@@H](O)[C@H](O)[C@H]3O)c(O)c(O)c1C2=O | inactive | 
Cc1cc(NC(=O)C(=O)O)cc(C)c1Oc1ccc(O)c2c1CCC2 | inactive | 
CCCCCCCCCCO | inactive | 
CCc1c(C(=O)NN2CCCCC2)nn(-c2ccc(Cl)cc2Cl)c1-c1ccc(Br)cc1 | inactive | 
COc1cc(S(=O)(=O)O)c(C)cc1N=Nc1c(O)ccc2cc(S(=O)(=O)O)ccc12 | inactive | 
CCOC(=O)C(C)(C)Oc1ccc(Cl)cc1 | inactive | 
CN1CCN(Cc2cc(-c3ccc4[nH]c(=O)oc4c3)co2)[C@@H](c2ccc(F)cc2)C1 | inactive | 
FC(F)(F)C(F)(F)C(F)(F)C(F)(F)C(F)(F)C(F)(F)CCI | inactive | 
CNC(=O)[C@H]1O[C@@H](n2cnc3c(NCc4cc(Cl)ccc4OCc4cc(C)no4)ncnc32)[C@H](O)[C@@H]1N | inactive | 
CCCCc1ccc2c(n1)[C@@H](c1ccc(OC)cc1C[C@H](C)C(=O)O)[C@H](C(=O)O)[C@H]2c1ccc2c(c1)OCO2 | inactive | 
O=C(O)CCCCC(=O)O | inactive | 
CCCCCCCCCCCC(=O)OC | inactive | 
Cc1ccc(Cl)cc1 | inactive | 
CC(CO)OC(C)CO (stereo not drawn) (tested in a mixture with another compound) | inactive | 
COCCOCCOC | inactive | 
CC(=O)OCCOCCOCCOC(C)=O | inactive | 
COc1cc(-c2nc(NC(=O)c3cc4cc(C)cc(C)c4n3CC(=O)O)sc2CCC2CCCCC2)c(OC)cc1Cl |  | 100 µM (active)
O=C(O)Cc1ccccc1Nc1c(Cl)cccc1Cl | inactive | 
Cc1ccccc1Cl | inactive | 
Cc1nc(C)nc(N2C[C@@H](C)N(c3ccnc([C@@H](C)O)n3)[C@@H](C)C2)n1 | inactive | 
NS(=O)(=O)c1cc2c(cc1Cl)NCNS2(=O)=O | inactive | 
NC(=O)Cn1c(=O)cc(CCN2CCN(c3nccc4sccc34)CC2)c2ccc(F)cc21 | inactive | 
Cc1cc(=O)[nH]c(=S)[nH]1 | inactive | 
CCCCN(CCCC)CCCC | inactive | 
Cc1nc(-c2ccc3c(c2)CCN(CCC2CCC(NC(=O)/C=C/c4ccc(F)cc4)CC2)CC3)no1 (stereo not drawn) | inactive | 
COc1cc(/C=C/C(=O)CC(=O)/C=C/c2ccc(O)c(OC)c2)ccc1O |  | 53.9 µM (active)
O=c1[nH]cc(F)c(=O)[nH]1 | inactive | 
CN[C@H]1CC[C@@H](c2ccc(Cl)c(Cl)c2)c2ccc(S(N)(=O)=O)cc21 | inactive | 
Nc1nc(N)c2nc(CNc3ccc(C(=O)N[C@@H](CCC(=O)O)C(=O)O)cc3)cnc2n1 | inactive | 

Target: Bile acid receptor (Homo sapiens) (UniProt Q96RI1)
Assay: ATG_IR1_CIS: Attagene CIS-FACTORIAL HepG2 Assay for human Nuclear Receptor Subfamily 1 Group H Member 4 (NR1H4), IR1 submotif (AID 2282946)
Conditions: IR1 reporter transcription, actives raise or lower the signal
Method in brief: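 HepG2 cells transiently transfected with multiplexed cis-element reporter units read endogenous transcription factor activity. After 24 h compound exposure, reporter mRNA was quantified by RT-PCR, fluorescent labelling, HpaI digestion and capillary electrophoresis; bidirectional fitting versus DMSO baseline.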

Sequence of Bile acid receptor (Homo sapiens) (Q96RI1 whole entry, looked up): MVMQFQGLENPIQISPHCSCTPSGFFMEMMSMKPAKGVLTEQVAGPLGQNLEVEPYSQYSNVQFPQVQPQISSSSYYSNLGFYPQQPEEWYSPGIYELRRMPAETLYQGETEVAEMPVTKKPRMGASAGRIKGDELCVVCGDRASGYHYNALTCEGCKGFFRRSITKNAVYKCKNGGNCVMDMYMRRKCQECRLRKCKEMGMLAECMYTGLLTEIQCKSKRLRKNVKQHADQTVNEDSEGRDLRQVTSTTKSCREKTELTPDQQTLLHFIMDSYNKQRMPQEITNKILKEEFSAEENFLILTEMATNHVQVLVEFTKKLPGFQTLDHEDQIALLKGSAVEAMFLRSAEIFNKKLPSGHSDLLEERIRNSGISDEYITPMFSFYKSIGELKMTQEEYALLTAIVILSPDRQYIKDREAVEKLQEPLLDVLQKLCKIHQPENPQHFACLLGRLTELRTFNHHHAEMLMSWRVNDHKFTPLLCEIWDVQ

SMILES | outcome | AC50
Cc1c(C(=O)O)c(O)cc2c1C(=O)c1c(O)c([C@@H]3O[C@H](CO)[C@@H](O)[C@H](O)[C@H]3O)c(O)c(O)c1C2=O | inactive | 
Cc1cc(NC(=O)C(=O)O)cc(C)c1Oc1ccc(O)c2c1CCC2 | inactive | 
CCCCCCCCCCO | inactive | 
CCc1c(C(=O)NN2CCCCC2)nn(-c2ccc(Cl)cc2Cl)c1-c1ccc(Br)cc1 |  | 2.4 µM (active)
COc1cc(S(=O)(=O)O)c(C)cc1N=Nc1c(O)ccc2cc(S(=O)(=O)O)ccc12 | inactive | 
CCOC(=O)C(C)(C)Oc1ccc(Cl)cc1 | inactive | 
CN1CCN(Cc2cc(-c3ccc4[nH]c(=O)oc4c3)co2)[C@@H](c2ccc(F)cc2)C1 | inactive | 
FC(F)(F)C(F)(F)C(F)(F)C(F)(F)C(F)(F)C(F)(F)CCI | inactive | 
CNC(=O)[C@H]1O[C@@H](n2cnc3c(NCc4cc(Cl)ccc4OCc4cc(C)no4)ncnc32)[C@H](O)[C@@H]1N | inactive | 
CCCCc1ccc2c(n1)[C@@H](c1ccc(OC)cc1C[C@H](C)C(=O)O)[C@H](C(=O)O)[C@H]2c1ccc2c(c1)OCO2 | inactive | 
O=C(O)CCCCC(=O)O | inactive | 
CCCCCCCCCCCC(=O)OC | inactive | 
Cc1ccc(Cl)cc1 | inactive | 
CC(CO)OC(C)CO (stereo not drawn) (tested in a mixture with another compound) | inactive | 
COCCOCCOC | inactive | 
CC(=O)OCCOCCOCCOC(C)=O | inactive | 
COc1cc(-c2nc(NC(=O)c3cc4cc(C)cc(C)c4n3CC(=O)O)sc2CCC2CCCCC2)c(OC)cc1Cl | inactive | 
O=C(O)Cc1ccccc1Nc1c(Cl)cccc1Cl | inactive | 
Cc1ccccc1Cl | inactive | 
Cc1nc(C)nc(N2C[C@@H](C)N(c3ccnc([C@@H](C)O)n3)[C@@H](C)C2)n1 | inactive | 
NS(=O)(=O)c1cc2c(cc1Cl)NCNS2(=O)=O |  | 3.7 µM (active)
NC(=O)Cn1c(=O)cc(CCN2CCN(c3nccc4sccc34)CC2)c2ccc(F)cc21 | inactive | 
Cc1cc(=O)[nH]c(=S)[nH]1 | inactive | 
CCCCN(CCCC)CCCC | inactive | 
Cc1nc(-c2ccc3c(c2)CCN(CCC2CCC(NC(=O)/C=C/c4ccc(F)cc4)CC2)CC3)no1 (stereo not drawn) | inactive | 
COc1cc(/C=C/C(=O)CC(=O)/C=C/c2ccc(O)c(OC)c2)ccc1O |  | 51 µM (active)
O=c1[nH]cc(F)c(=O)[nH]1 | inactive | 
CN[C@H]1CC[C@@H](c2ccc(Cl)c(Cl)c2)c2ccc(S(N)(=O)=O)cc21 | inactive | 
Nc1nc(N)c2nc(CNc3ccc(C(=O)N[C@@H](CCC(=O)O)C(=O)O)cc3)cnc2n1 | inactive | 
